Assay outcomes deposited in PubChem BioAssay by National Center for Advancing Translational Sciences (NCATS).
This is a sample that favours compounds with a hit; in the whole collection about 2.4% have one here.
Pol beta inh – DNA polymerase beta (human) inhibition | P06746 | Pol beta primer extension/strand displacement, fluorescence kinetic | Potency, µM (highest dose often 114 µM), inactives show top-dose activity change, negative = inhibition, hits mostly inhibitors | 340,000 compounds, 1.3% hits | AID 485314; note: % is set by controls: 0 for no effect and ±100 for the full control effect
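Kinetic readout of DNA synthesis with strand displacement by Pol beta. Compound and 10 nM enzyme sit 15 min at room temperature; 50 nM substrate starts the reaction, read immediately and at 10 min.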
Pol kappa inh – inhibitors of human DNA polymerase kappa; purified Pol kappa, fluorescent DNA synthesis assay, 10 min; Q9UBT6; 400,000 compounds, 0.53% hits; AID 588579; Potency, µM (highest dose often 107 µM), inactives show top-dose activity, negative = inhibition, hits mostly inhibitors; note: % is set by controls: 0 for no effect and ±100 for the full control effect
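50 nM final substrate added after 15 min RT preincubation of 10 nM Pol kappa with compound; fluorescence read at 0 and 10 min.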
Pol eta inh – blocks human DNA polymerase eta activity; Q9Y253; recombinant Pol eta, fluorescent DNA replication assay; Potency, µM (highest dose often 114 µM), inactives show top-dose activity change, negative = inhibition, actives largely listed as inhibitors; 390,000 compounds, 1.2% hits; AID 588591; note: % is set by controls: 0 for no effect and ±100 for the full control effect
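Pol eta at 10 nM preincubated with compounds 15 min at room temperature; reaction started with fluorescent substrate (50 nM final) and read kinetically at 0 and 10 min.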
GLS inh – glutaminase GLS (human) inhibition; GLS enzymatic activity, qHTS titration; Potency, µM (top dose mostly 45.5 µM), for the others: at the highest dose activity change, negative = inhibition, usual class: inhibitors; 410,000 compounds, 0.21% hits; O94925; note: % is set by controls: 0 for no effect and ±100 for the full control effect
Target sequence (O94925 whole entry, looked up): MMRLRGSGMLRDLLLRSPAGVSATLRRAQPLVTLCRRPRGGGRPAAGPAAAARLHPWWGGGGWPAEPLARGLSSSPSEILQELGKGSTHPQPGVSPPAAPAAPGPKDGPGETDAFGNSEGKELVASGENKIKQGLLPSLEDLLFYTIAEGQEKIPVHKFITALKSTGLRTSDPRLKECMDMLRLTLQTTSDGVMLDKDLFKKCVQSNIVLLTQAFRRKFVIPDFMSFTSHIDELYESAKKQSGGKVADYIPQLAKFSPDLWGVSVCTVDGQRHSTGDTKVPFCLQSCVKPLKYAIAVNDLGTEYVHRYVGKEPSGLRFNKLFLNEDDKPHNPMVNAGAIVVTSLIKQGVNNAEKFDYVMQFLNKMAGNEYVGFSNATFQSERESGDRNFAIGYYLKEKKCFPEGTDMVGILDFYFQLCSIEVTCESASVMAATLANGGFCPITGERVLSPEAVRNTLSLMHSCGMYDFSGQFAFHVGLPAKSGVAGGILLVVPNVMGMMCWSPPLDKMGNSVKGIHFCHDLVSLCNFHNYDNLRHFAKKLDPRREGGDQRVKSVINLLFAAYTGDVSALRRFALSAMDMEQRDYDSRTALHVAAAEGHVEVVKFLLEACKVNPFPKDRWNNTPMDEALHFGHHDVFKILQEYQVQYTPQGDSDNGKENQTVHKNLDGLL
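Coupled fluorescence readout: glutamate oxidase/HRP/Amplex Red detect glutamate formed by hKGA from L-glutamine (1 mM solution added). Buffer 45 mM KH2PO4 pH 8.2, 0.02% Tween-20; reads at t0 and 30 min RT.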
POLI inh – blocks human DNA polymerase iota activity. Q9UNA4. Pol iota fluorescent replication assay, 10 min. Potency, µM (series often up to 115 µM), without a hit: top-dose activity, negative = inhibition, actives largely listed as inhibitors. 390,000 compounds, 1% hits. AID 588590
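Pol iota at 10 nM preincubated 15 min with compounds at room temperature; reaction started with fluorescent substrate, 50 nM final. Fluorescence read kinetically at 0 and 10 min; buffer-only wells as negative control.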
GCN5L2 inh – inhibitors of human GCN5L2 histone acetyltransferase. Q92830. GCN5L2 HAT assay, ThioGlo1 CoA-SH fluorescence. 390,000 compounds, 0.21% hits. Potency, µM (top dose mostly 58.9 µM), for inactives: at the highest dose activity change, negative = inhibition, most hits filed as inhibitors; note: % is set by controls: 0 for no effect and ±100 for the full control effect
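Free CoA generated was detected with ThioGlo1 (50uM) fluorescence at Ex340nm/Em540nm, read immediately and after 20 min at room temperature. Enzyme, 20 nM in HEPES pH 7.5 buffer, saw compounds 15 min before adding 75uM H3(1-25) peptide and 70uM acetyl-CoA.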
Numbers without * were called inactive; ? = inconclusive; / = no result given; ! = not confirmed by another sample; [ ] = remark or other dose. Calls come from the whole dose curve; as a rule, active = well fitted inhibition curve with a large enough effect; inconclusive = small, poorly fitted or top-dose-only effect, or another doubt; inactive = no such curve, though single readings can be large or run the other way. Potency is the fitted concentration of half-maximal effect.

SMILES | Pol beta inh | Pol kappa inh | Pol eta inh | GLS inh | POLI inh | GCN5L2 inh
CS(=O)(=O)Nc1ccc(C(=O)NCCSCc2ccco2)cc1 | -20.7% | -10.0% | ? | 5.1% | 10.1% | -1.8%
NC(CSC(c1ccccc1)(c1ccccc1)c1cccc2ccccc12)C(=O)O (stereo not given) | / | ? | 20µM* | 1.6% | ? | /
Cc1cc(NC(=O)c2ccc(S(=O)(=O)N3CCc4ccccc43)cc2)no1 | 50.1µM* | -2.0%[60.1 µM] | -19.7% | 12.0% | ? | ?
O=C(CNC(=O)c1cccc(F)c1)N/N=C/c1cc(Br)ccc1OC(=O)/C=C/c1ccco1 | 35.5µM* | -9.0%[60.1 µM] | 8.6% | 0.0% | ? | -14.7%
COc1cccc(CNC(=O)c2ccc3nc(CCc4ccccc4)oc3c2)c1OC | 5.3% | -7.6%[60.1 µM] | -11.5% | -9.6% | -1.5% | -8.7%
N#Cc1c(-c2cccc(Br)c2)cc(-c2ccco2)[nH]c1=O | 17.8µM* | -37.9% | 50.1µM* | ? | ? | -23.7%
CSc1ccc(C(c2c(C(=O)O)[nH]c3ccccc23)c2c(C(=O)O)[nH]c3ccccc23)cc1 | -27.1% | ? | 79.4µM* | ? | ? | -25.7%
CC(C)C[C@@H](C=O)NC(=O)[C@H](CC(C)C)NC(=O)[C@H](CC(C)C)NC(=O)OCc1ccccc1 | / | -8.9%[19.4 µM] | / | / | / | 1.8%
[O]=[Bi][O]C(=O)[O][Bi]=[O] | / | 0.7%[60.1 µM] | / | -0.4% | / | -24.8%
COCCNc1nc(-c2cccc(NS(C)(=O)=O)c2)nc2ccccc12 | / | 25.1µM* | / | / | / | -21.3%
COc1ccc(CNC(=O)CSc2ncc(S(=O)(=O)c3ccc(Br)cc3)c(=O)[nH]2)cc1 | 16.6% | -13.0% | -10.6% | 7.0% | -20.5% | -0.3%
Cc1ccc(C(=O)N/N=C/c2c(O)ccc3ccccc23)cn1 | 50.1µM* | -6.2% | 50.1µM* | 11.7% | ? | -25.7%
C=C(NCc1ccccc1)c1ccccc1O | / | -0.1%[19.4 µM] | / | 2.6% | / | 2.3%
CCn1c(=O)c2cc(C(=O)N(CC(C)C)CC(C)C)sc2c2ccccc21 | 0.7% | -0.8% | -14.0% | 3.1% | 5.6% | -12.6%
CCN(CC)CCNC(=O)c1cc2c(-c3ccc(Cl)cc3)nn(C)c2s1 | 15.8µM* | -16.6% | 9.9% | -2.2% | ? | -7.4%
COc1cccc(CN(C)CC(=O)NC(=O)NCc2ccco2)c1 | 15.8µM* | ? | 17.8µM* | -9.1% | 35.5µM* | -18.7%
O=C(O)c1cccc(NC(=O)c2cn(-c3ccccc3)nc2-c2ccc([N+](=O)[O-])cc2)c1 | ? | -17.7% | -1.8% | 5.1% | 0.5% | 0.3%
Cc1ccc(NC(=O)c2c(C)nc3sc(C(=O)Nc4ccc(F)cc4)c(N)c3c2-c2ccc(C)o2)c(C)c1 | -0.2% | 7.7% | -5.1% | 5.3% | 37.5% | -13.7%
CN(C)c1ccc(/C=C/c2ccnc3ccc(-c4ccccc4)cc23)cc1 | / | -0.8% | / | / | -10.6% | /
O=c1cc(-c2ccccc2)nc2c(-c3ccccc3)c(C(F)(F)F)[nH]n12 | 79.4µM* | -11.7% | ? | 37.4% | 20.4% | ?
O=C(Nc1ccc2oc(-c3ccccc3F)nc2c1)c1ncn[nH]1 | ? | -6.7% | 13.8% | -0.5% | 0.5% | 3.1%
CC(C)(C)c1cccc(S(=O)(=O)N2CCN(c3nc(-c4cccs4)nc4ccccc34)CC2)c1 | / | -0.2% | / | / | 10.5% | /
Cc1ccc(NC(=O)Nc2nc3ccc(S(C)(=O)=O)cc3s2)cc1 | / | -2.7% | 79.4µM* | 17.8% | 23.3% | 1.6%
CCN(CC)c1ccc(/C=C/C2=C3C=CC=CC3NC=C2)cc1 (stereo not given) | / | -20.5% | / | / | 1.26µM* | /
O=C(CNC(=O)c1cccc(-n2cccc2)c1)Nc1ccccc1Br | / | / | 31.6µM* | -9.8% | / | /
SMILES | Pol beta inh | Pol kappa inh | Pol eta inh | GLS inh | POLI inh | GCN5L2 inh
Cc1ccc(CN2[C@H](C)[C@H](c3ccccc3)OCCS2(=O)=O)cc1 | / | -14.9% | / | / | -15.7% | /
COc1ccc(N(CC(=O)NCc2ccco2)S(=O)(=O)c2ccc(C)cc2)cc1OC | 27.5% | -0.4% | -13.3% | 6.3% | 125.0% | -0.4%
O=C(Nc1nc(-c2ccccn2)cs1)c1ccc([N+](=O)[O-])o1 | ? | -19.2% | 35.5µM* | 16.3% | 22.4µM* | -27.0%
O=C(O)c1cc(C(=O)O)c(C(=O)N(Cc2cccc(Oc3ccccc3)c2)[C@H]2CCCc3ccccc32)cc1C(=O)O | / | ? | / | / | / | 6.8%
CCCCNC(=O)Cn1c(SCc2cccc(F)c2)nc2ccncc21 | / | -1.9% | / | / | 2.0% | /
CCCCCCCCCCCCCCCC(=O)N[C@@H](COP(=O)(O)O)C(=O)O | / | 26.7µM*! | / | / | / | 1.58µM*
Cc1cc2nccc(/C=C/c3ccc(N(C)C)cc3)c2cc1C | / | -16.2% | / | / | ? | /
Fc1ccc(C2CC(c3ccco3)=NN2c2ccccc2)cc1 (stereo not given) | 13.2% | -8.6% | -11.9% | -0.3% | 11.4% | -10.1%
O=C(CSc1nc(-c2ccccc2)no1)N1CCN(c2ccccc2F)CC1 | 1.3% | -9.5% | -11.9% | -1.8% | 89.1µM* | 2.5%
Cc1ccccc1OCC(=O)Nc1cc(C)c(O)c(-c2nc3ccccc3o2)c1 | / | 2.5% | / | / | ? | /
O=[N+]([O-])c1ccc(O)c(Nc2ncnc3ccccc23)c1 | 28.2µM* | -10.5% | ? | -17.4% | -19.5% | -18.0%
NS(=O)(=O)c1ccc(NS(=O)(=O)c2ccc(NC(=O)c3ccc(-c4ccccc4)cc3)cc2)cc1 | ? | ? | ? | 10.2% | 56.2µM* | ?
CCOC(=O)c1ccc(NC(=O)CCC(=O)N2CCSc3ccccc32)cc1 | 3.7% | -7.7% | -20.4% | 0.5% | 12.7% | -4.5%
CC[n+]1ccnc2ccccc21 | / | -24.2% | / | / | -12.6% | /
COC1=C(Nc2ccc(OC)cc2)C(=O)c2ccccc2C1=O | ? | -4.9% | -8.2% | 1.9% | ? | 0.1%
Cn1c(/N=C/c2c(O)ccc3ccccc23)nc2ccccc21 | 50.1µM* | -5.4% | 89.1µM* | ? | 7.94µM* | -7.4%
COC1=C(Nc2ccc(O)cc2)C(=O)c2ccccc2C1=O | ? | -16.9% | -10.7% | 7.94µM* | 25.1µM* | 1.6%
O=C(Cc1ccccc1)NC(=S)Nc1ccc2oc(-c3ccccc3)nc2c1 | 23.1% | / | / | / | / | -3.3%
OCC1OC([S-])[C@H](O)C(O)C1O.[Au+] (stereo not given in full) | / | 5.01µM* | / | 11.2µM* | / | 11.2µM*
COc1cccc(C2C3=C(CC(C)(C)CC3=O)Nc3cc(OC)c(OC)cc32)c1 (stereo not given) | -1.5% | -2.0% | -18.5% | -1.0% | 59.5% | -12.5%
CCS(=O)(=O)c1ncc(Cl)c(C(=O)N2CCN(c3ccc(OC)cc3)CC2)n1 | -2.4% | 4.7% | / | 13.1% | 1.7% | 0.2%
Cc1ccc(S(=O)(=O)Cc2ccc(C(=O)N3CCN(c4cc(C)ccc4C)CC3)o2)cc1 | 39.8µM* | -24.9% | -7.4% | -1.3% | ? | -0.6%
O=C(C[n+]1ccccc1Br)c1ccc(O)c(O)c1 | / | 1.3% | / | / | -2.0% | /
